Assay results from the supplement of paper PMC10849652.
The full data set covers some 7,900 targets. This sample favours those with a hit. About 0.6% of all pairs of compound and target were hits.

Tests used:
Test in all cases: log2 fold change, soluble protein after heating vs DMSO (PISA); higher = thermal stabilisation; K562 cells, 10 uM, 30 min; active = over 0.2 and 3.5 SD of the protein, either way, in both replicates (recomputed)
bafetinib = compound: Cc1ccc(NC(=O)c2ccc(CN3CC[C@H](N(C)C)C3)c(C(F)(F)F)c2)cc1Nc1nccc(-c2cncnc2)n1 [bafetinib]
Procedure, shortened: (§1)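 K562 cells at 2×10^6 cells/mL were exposed to 10 μM compound for 30 min, then aliquots were heated for 3 min across 48°C-58°C, pooled, and extracted in PBS containing 0.5% NP-40 at 4°C. The supernatant after 21,000xg for 90 min was taken as soluble protein and measured by TMTpro 16plex LC-MS/MS with channel sums equalised. Thermal stability is reported relative to control samples, with values from duplicates. Fold changes are given on a log2 scale.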

[1] = compound: Cc1cccc(CC(=O)N2CCc3c2ccc(-c2cn(C)c4ncnc(N)c24)c3F)n1
Procedure, shortened: as §1

nilotinib = compound: Cc1cn(-c2cc(NC(=O)c3ccc(C)c(Nc4nccc(-c5cccnc5)n4)c3)cc(C(F)(F)F)c2)cn1 [nilotinib]
Procedure, shortened: as §1

[2] = compound: Cc1nc(Nc2n[nH]c3c2CN(C(=O)N[C@H](CN(C)C)c2ccccc2)C3(C)C)c2sccc2n1
Procedure, shortened: as §1

dasatinib = compound: Cc1nc(Nc2ncc(C(=O)Nc3c(C)cccc3Cl)s2)cc(N2CCN(CCO)CC2)n1 [dasatinib]
Procedure, shortened: as §1

[3] = compound: Cc1ncc(-c2ccnc(Nc3ccc(S(C)(=O)=O)cc3)n2)n1C(C)C
Procedure, shortened: as §1

[4] = compound: Cn1cc(-c2ccc3c(c2)CCN3C(=O)Cc2cccc(C(F)(F)F)c2)c2c(N)ncnc21
Procedure, shortened: as §1

[5] = compound: Cn1cc(-c2ccc3nnc(C(F)(F)c4ccc5ncccc5c4)n3n2)cn1
Procedure, shortened: as §1

tipifarnib = compound: Cn1cncc1[C@@](N)(c1ccc(Cl)cc1)c1ccc2c(c1)c(-c1cccc(Cl)c1)cc(=O)n2C [tipifarnib]
Procedure, shortened: as §1

mubritinib = compound: FC(F)(F)c1ccc(/C=C/c2nc(COc3ccc(CCCCn4ccnn4)cc3)co2)cc1 [mubritinib]
Procedure, shortened: as §1

[6] = compound: NC(=O)Nc1cc(-c2cccc(F)c2)sc1C(=O)N[C@H]1CCCNC1
Procedure, shortened: as §1

[7] = compound: NC1(c2ccc(-c3nc4ccn5c(=O)[nH]nc5c4cc3-c3ccccc3)cc2)CCC1
Procedure, shortened: as §1

[8] = compound: NCC(=O)Nc1ccc(-n2nc(C(F)(F)F)cc2-c2ccc3c(ccc4ccccc43)c2)cc1
Procedure, shortened: as §1

entinostat = compound: Nc1ccccc1NC(=O)c1ccc(CNC(=O)OCc2cccnc2)cc1 [entinostat]
Procedure, shortened: as §1

vorinostat = compound: O=C(CCCCCCC(=O)Nc1ccccc1)NO [vorinostat]
Procedure, shortened: as §1

citarinostat = compound: O=C(CCCCCCNC(=O)c1cnc(N(c2ccccc2)c2ccccc2Cl)nc1)NO [citarinostat]
Procedure, shortened: as §1

silmitasertib = compound: O=C(O)c1ccc2c(c1)nc(Nc1cccc(Cl)c1)c1ccncc12 [silmitasertib]
Procedure, shortened: as §1

[9] = compound: O=C1NC(=O)C(c2cnc3ccccn23)=C1c1cn2c3c(cc(F)cc13)CN(C(=O)N1CCCCC1)CC2
Procedure, shortened: as §1

[10] = compound: c1cc(OCCN2CCCCC2)cc(-c2n[nH]c3ccc(-c4nnc[nH]4)cc23)c1
Procedure, shortened: as §1

[11] = compound: NC(=O)c1cnc(N[C@@H]2CCCC[C@@H]2N)nc1Nc1cccc(-n2nccn2)c1
Procedure, shortened: as §1

Measured: log2 fold change

UBXN10 (UniProt Q96LJ8)
UniProt Q96LJ8, sequence (Q96LJ8 whole entry, looked up): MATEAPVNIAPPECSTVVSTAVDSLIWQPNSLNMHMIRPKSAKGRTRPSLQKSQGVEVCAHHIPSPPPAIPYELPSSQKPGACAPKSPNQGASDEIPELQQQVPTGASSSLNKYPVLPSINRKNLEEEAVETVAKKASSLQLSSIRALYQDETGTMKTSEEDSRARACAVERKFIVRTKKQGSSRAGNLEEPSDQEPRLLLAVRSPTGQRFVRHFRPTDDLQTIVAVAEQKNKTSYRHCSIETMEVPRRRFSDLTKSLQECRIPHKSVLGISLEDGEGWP
active: [8] -0.426
inactive: bafetinib 0.002 | [1] -0.266 | nilotinib -0.085 | [2] 0.141 | dasatinib -0.032 | [3] -0.098 | [4] -0.075 | [5] 0.021 | tipifarnib 0.01 | mubritinib 0.067 | [6] 0.062 | [7] 0.102 | entinostat -0.069 | vorinostat 0.136 | citarinostat -0.121 | silmitasertib -0.006 | [9] -0.031 | [10] 0.037

WDR46 (UniProt O15213)
UniProt O15213, sequence (O15213 whole entry, looked up): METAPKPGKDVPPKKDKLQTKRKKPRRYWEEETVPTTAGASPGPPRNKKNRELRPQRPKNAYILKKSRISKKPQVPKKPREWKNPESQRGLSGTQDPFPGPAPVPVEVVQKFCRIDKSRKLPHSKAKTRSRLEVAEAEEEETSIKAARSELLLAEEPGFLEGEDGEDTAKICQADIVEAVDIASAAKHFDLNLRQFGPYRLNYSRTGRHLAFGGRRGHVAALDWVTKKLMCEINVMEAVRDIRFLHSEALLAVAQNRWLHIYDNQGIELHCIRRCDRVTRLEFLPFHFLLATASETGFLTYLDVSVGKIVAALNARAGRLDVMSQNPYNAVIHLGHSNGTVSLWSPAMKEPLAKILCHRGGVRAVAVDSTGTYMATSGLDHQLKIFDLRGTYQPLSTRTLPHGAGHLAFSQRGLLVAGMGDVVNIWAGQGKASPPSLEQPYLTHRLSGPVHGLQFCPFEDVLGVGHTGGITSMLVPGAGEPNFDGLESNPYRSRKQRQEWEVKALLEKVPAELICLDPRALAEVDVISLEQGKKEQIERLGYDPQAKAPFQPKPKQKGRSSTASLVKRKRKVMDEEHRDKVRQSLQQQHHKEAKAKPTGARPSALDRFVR
inactive: bafetinib 0.251 | [1] -0.026 | nilotinib -0.055 | [2] 0.117 | dasatinib 0.364 | [3] 0.096 | [4] -0.376 | [5] -0.187 | tipifarnib 0.084 | mubritinib -0.093 | [6] 0.098 | [11] 0.083 | [7] 0.253 | [8] 0.177 | entinostat -0.027 | vorinostat -0.042 | citarinostat -0.139 | silmitasertib 0.173 | [9] 0.257 | [10] -0.143

TXNL4B (UniProt Q9NX01)
UniProt Q9NX01, sequence (Q9NX01 whole entry, looked up): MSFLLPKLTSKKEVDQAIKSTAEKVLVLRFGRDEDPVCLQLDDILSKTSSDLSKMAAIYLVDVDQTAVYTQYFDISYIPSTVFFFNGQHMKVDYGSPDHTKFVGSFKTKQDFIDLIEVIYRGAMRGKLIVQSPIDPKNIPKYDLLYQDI
inactive: bafetinib -0.1 | [1] 0.005 | nilotinib 0.003 | [2] -0.041 | dasatinib -0.042 | [3] 0.01 | [4] 0.007 | [5] 0.028 | tipifarnib 0.008 | mubritinib 0.17 | [6] 0.098 | [11] -0.112 | [7] -0.035 | entinostat -0.024 | vorinostat 0.02 | citarinostat 0.029 | silmitasertib 0.118 | [10] 0.117
active: [8] 0.709

UBE2D1 (UniProt P51668)
UniProt P51668, sequence (P51668 whole entry, looked up): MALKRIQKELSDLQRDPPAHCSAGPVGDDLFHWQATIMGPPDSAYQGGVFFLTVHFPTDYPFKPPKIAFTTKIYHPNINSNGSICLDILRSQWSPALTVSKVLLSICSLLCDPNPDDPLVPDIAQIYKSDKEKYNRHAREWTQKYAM
inactive: bafetinib -0.065 | nilotinib -0.002 | [2] 0.046 | dasatinib -0.083 | [3] -0.074 | [4] 0.036 | [5] -0.075 | tipifarnib -0.089 | mubritinib 0.085 | [6] 0.119 | [11] 0.042 | [7] -0.143 | [8] -0.039 | entinostat -0.168 | vorinostat 0.164 | citarinostat 0.062 | silmitasertib 0.049 | [10] 0.011
active: [1] -0.345

VWA3B isoform 6 (UniProt Q502W6)
UniProt Q502W6, sequence (Q502W6 whole entry, looked up): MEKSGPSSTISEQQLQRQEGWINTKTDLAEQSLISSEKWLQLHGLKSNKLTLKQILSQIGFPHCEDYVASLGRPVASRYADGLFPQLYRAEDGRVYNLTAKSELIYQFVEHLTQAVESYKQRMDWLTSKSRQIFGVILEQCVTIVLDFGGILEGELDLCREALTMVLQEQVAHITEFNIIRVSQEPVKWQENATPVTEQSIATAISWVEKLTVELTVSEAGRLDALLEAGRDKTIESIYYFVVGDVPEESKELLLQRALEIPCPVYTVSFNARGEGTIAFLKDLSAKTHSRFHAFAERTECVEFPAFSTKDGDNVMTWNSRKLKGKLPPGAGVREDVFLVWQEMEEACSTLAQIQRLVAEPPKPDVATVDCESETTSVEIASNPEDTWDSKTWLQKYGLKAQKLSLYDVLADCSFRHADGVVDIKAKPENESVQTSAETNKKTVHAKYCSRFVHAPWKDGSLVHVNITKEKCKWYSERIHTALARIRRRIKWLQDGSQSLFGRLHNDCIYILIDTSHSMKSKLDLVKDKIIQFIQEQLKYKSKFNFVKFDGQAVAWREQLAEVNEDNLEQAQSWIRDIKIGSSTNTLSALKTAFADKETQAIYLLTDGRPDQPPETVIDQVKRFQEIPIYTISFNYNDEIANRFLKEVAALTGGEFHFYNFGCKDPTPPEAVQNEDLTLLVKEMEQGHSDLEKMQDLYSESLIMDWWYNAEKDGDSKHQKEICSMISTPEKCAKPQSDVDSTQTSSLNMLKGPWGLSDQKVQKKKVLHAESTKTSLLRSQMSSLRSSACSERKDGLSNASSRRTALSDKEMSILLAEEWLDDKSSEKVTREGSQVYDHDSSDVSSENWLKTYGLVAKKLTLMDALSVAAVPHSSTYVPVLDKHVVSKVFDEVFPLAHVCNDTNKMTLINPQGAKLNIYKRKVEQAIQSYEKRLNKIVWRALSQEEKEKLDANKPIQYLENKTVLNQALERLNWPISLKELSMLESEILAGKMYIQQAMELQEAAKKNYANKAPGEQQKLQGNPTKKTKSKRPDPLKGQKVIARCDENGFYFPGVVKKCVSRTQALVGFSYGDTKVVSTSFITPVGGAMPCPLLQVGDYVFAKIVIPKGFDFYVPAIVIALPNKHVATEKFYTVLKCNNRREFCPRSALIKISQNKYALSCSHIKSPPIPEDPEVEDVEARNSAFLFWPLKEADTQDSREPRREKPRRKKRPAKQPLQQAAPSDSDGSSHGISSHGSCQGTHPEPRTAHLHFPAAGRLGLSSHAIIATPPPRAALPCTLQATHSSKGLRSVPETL
inactive: bafetinib 0.074 | [1] 0.024 | nilotinib -0.128 | [2] 0.075 | dasatinib 0.148 | [3] -0.129 | [4] 0.045 | [5] 0.003 | tipifarnib 0.047 | mubritinib 0.014 | [11] -0.271 | [7] -0.023 | [8] -0.059 | vorinostat 0.076 | citarinostat -0.128 | silmitasertib 0.162 | [9] -0.009 | [10] -0.076

TMEM9B (UniProt Q9NQ34)
UniProt Q9NQ34, sequence (Q9NQ34 whole entry, looked up): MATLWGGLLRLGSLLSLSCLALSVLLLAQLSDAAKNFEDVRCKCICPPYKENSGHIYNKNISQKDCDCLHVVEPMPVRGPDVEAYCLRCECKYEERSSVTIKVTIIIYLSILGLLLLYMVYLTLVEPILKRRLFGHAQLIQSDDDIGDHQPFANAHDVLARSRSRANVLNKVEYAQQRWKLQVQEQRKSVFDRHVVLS
inactive: bafetinib -0.039 | [1] 0.036 | nilotinib 0.005 | [2] 0.009 | [3] -0.015 | [4] 0.051 | [5] 0.164 | tipifarnib -0.108 | mubritinib 0.009 | [6] -0.025 | [11] 0.004 | [7] -0.093 | [8] -0.111 | entinostat 0.025 | vorinostat 0.051 | citarinostat 0.023 | silmitasertib 0.038 | [9] 0.043 | [10] -0.121

WDHD1 (UniProt O75717)
UniProt O75717, sequence (O75717 whole entry, looked up): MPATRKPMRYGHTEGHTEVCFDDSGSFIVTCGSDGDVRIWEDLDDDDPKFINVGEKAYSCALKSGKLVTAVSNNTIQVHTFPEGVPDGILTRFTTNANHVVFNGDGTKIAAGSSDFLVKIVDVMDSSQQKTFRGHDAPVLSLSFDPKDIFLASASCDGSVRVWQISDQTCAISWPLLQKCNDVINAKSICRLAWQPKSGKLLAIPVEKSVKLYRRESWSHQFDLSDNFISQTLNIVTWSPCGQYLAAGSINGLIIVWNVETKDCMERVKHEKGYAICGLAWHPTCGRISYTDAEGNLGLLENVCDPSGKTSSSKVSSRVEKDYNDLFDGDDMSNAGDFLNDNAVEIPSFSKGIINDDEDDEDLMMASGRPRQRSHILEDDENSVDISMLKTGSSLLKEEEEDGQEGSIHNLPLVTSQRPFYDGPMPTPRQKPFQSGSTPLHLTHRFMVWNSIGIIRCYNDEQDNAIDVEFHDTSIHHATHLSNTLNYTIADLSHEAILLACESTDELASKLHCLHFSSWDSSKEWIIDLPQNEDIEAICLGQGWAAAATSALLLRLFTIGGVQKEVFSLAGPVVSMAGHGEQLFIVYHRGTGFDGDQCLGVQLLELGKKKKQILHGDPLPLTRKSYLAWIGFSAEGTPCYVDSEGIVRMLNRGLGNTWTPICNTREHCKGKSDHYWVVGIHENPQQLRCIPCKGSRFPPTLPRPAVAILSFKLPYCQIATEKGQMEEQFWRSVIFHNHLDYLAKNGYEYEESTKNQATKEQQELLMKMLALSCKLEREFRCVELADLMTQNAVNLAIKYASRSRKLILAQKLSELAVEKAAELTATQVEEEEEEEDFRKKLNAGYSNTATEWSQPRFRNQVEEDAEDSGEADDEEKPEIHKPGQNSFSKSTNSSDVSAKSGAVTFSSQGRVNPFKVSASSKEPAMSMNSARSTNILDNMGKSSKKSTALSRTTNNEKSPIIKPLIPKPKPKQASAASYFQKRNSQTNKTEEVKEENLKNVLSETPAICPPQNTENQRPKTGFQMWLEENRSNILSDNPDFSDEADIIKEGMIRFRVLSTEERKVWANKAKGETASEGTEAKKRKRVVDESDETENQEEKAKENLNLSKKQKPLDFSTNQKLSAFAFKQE
inactive: bafetinib -0.009 | [1] 0.008 | nilotinib -0.005 | [2] -0.12 | dasatinib -0.076 | [3] -0.021 | [4] 0.03 | [5] 0.022 | tipifarnib -0.041 | mubritinib 0.067 | [6] -0.037 | [11] -0.054 | [7] -0.156 | [8] -0.106 | entinostat 0.09 | vorinostat 0.119 | citarinostat 0.176 | silmitasertib 0.025 | [9] -0.107 | [10] -0.001

TMEM41A (UniProt Q96HV5)
UniProt Q96HV5, sequence (Q96HV5 whole entry, looked up): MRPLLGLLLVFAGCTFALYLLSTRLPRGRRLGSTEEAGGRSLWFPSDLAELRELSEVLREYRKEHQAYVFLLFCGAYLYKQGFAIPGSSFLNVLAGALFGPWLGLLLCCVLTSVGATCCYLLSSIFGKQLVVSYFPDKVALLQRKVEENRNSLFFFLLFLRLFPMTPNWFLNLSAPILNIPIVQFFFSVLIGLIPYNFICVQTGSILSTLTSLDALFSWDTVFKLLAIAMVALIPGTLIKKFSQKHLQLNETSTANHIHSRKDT
active: [1] 0.276
inactive: bafetinib -0.037 | nilotinib -0.008 | [2] -0.01 | dasatinib 0.054 | [3] -0.049 | [5] 0.082 | tipifarnib 0.026 | mubritinib 0.062 | [6] -0.005 | [11] -0.053 | [7] 0.002 | [8] -0.066 | entinostat -0.027 | vorinostat 0.09 | citarinostat 0.04 | silmitasertib -0.015 | [9] -0.018 | [10] -0.059

VPS37A (UniProt Q8NEZ2)
UniProt Q8NEZ2, sequence (Q8NEZ2 whole entry, looked up): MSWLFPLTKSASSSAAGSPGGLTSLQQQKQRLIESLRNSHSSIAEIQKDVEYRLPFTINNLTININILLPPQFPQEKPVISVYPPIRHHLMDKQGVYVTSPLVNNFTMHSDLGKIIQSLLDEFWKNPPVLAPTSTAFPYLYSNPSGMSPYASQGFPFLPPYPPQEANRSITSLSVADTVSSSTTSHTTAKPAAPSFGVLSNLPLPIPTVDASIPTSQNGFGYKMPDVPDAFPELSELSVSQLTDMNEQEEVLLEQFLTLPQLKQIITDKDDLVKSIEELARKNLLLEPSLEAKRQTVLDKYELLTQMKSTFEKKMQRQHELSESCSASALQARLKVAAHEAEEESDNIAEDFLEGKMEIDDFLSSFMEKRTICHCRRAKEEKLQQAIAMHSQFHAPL
inactive: bafetinib -0.065 | [1] -0.06 | nilotinib -0.134 | [2] -0.27 | dasatinib -0.168 | [3] -0.039 | [4] 0.048 | [5] 0.014 | tipifarnib -0.112 | mubritinib -0.038 | [6] -0.066 | [11] -0.021 | [7] -0.317 | [8] -0.051 | entinostat 0.121 | vorinostat 0.113 | silmitasertib 0.02 | [9] -0.198
